The values below come from PubChem BioAssay AID2242 (National Center for Advancing Translational Sciences (NCATS), 2010).

SMILES strings stand for the structures. Hit rate of the full screen: of about 200,000 compounds, about 720 (0.36%) were called active. Roughly 8% stayed inconclusive and do not appear here. Calls follow the shape of the dose curve; as a rule, active = well fitted activation curve with a large enough effect; inconclusive = small, poorly fitted or top-dose-only effect, or effect the other way, or another doubt; inactive = flat fitted curve, though single readings scatter. The list shows a part of the results.
Potency is read from the fitted curve at half-maximal effect.

In this assay the target is Lysosomal alpha-glucosidase (Homo sapiens) (UniProt P10253). Description: qHTS Assay for Activators of Human alpha-Glucosidase as a Potential Chaperone Treatment of Pompe Disease. Also: nearly all actives have a fitted effect of over 80% in size. Particulars: purified enzyme, 4-MU-alpha-glucoside fluorescence, 20 min; series mostly up to 76.9 µM. Summed up:
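Fluorogenic assay, 4 nM enzyme, 400 uM 4-methylumbelliferyl-[…], pH 5.0 citrate/phosphate buffer with 0.005% Tween-20, compounds up to 77 uM, 20 min at room temperature. NaOH/glycine stop, Ex 365/Em 440 nm; AC50 from Hill fits.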
On the technique in general: In qHTS, concentration-response curves come from the screen itself.
With `COc1ccc2cc3cc(C(=O)NCC4CCCO4)oc3nc2c1` (centres undefined), the Potency was 35.5 µM (active).

Regarding `COC(=O)Nc1nnc(/C=C/c2ccccc2)s1`, the Potency is 31.6 µM (active).

On to `CCc1cc(=O)oc2cc(OC(C)=O)cc(OC(C)=O)c12`, for which the Potency is 35.5 µM (active).

As for `Cc1c(O)ccc2c(CN3CCN(CCO)CC3)cc(=O)oc12`, the Potency is 35.5 µM (active).

Regarding `CCOC(=O)CC1C(=O)NCCN1C(=O)c1cc2c(=O)n3ccccc3nc2s1` (centres undefined), the Potency was 35.5 µM (active).

`CCCn1c(=N)c(C(=O)NC2CCCC2)cc2c(=O)n3cccc(C)c3nc21`: the Potency is 28.2 µM (active).

Take `CCNc1nc(N)c(C(=C(C#N)C#N)c2ccccc2)s1`: the Potency was 35.5 µM (active).

With `CCc1cc(=O)oc2c(C)c(O)c(CN(C)C)cc12`, the Potency was 35.5 µM (active).

Take `COc1cccc(C2C(C#N)=C(C)NC3=C2C(=O)CC(C)(C)C3)c1` (centres undefined): the Potency was 39.8 µM (active).

Regarding `COC(=O)Cc1c(C)c2cc(Cl)c(OC(=O)c3ccco3)cc2oc1=O`, the Potency was 28.2 µM (active).

With `COCCNc1cc(C)nc2c3c(C)cc(C)nc3nn12`, the Potency is 35.5 µM (active).

With `CC(C)Cn1c(N)c(S(=O)(=O)c2cccs2)c2nc3ccccc3nc21`, the Potency was 25.1 µM (active).

For `Cc1ccc(-c2cc(-c3ccccc3)c(C#N)c(N)n2)o1`, the Potency was 35.5 µM (active).

As for `CC(=O)Oc1cc(OC(C)=O)c2c(C)cc(=O)oc2c1`, the Potency was 35.5 µM (active).

Regarding `O=C(Nc1c2ccccc2nc2ccccc12)C(Cl)(Cl)Cl`, the Potency was 35.5 µM (active).

`CCOC(=O)c1cc(C(=O)OCC)c2ccccn2c1=O`: the Potency was 35.5 µM (active).

For `Cc1cc(NCCCO)n2c(nc3ccccc32)c1C#N`, the Potency was 35.5 µM (active).

With `CCSc1ccc(-c2nn(-c3ccccc3)cc2/C=C(/C#N)C(=O)NC)cc1`, the Potency is 25.1 µM (active).

Turning to `CCC(O)CNc1nc(SC)nc2sc3c(c12)CCN(C)C3` (centres undefined), the Potency was 28.2 µM (active).

For `COC(=O)c1c(N)n(-c2ccc(NC(C)=O)cc2)c2nc3ccccc3nc12`, the Potency is 28.2 µM (active).

`O=C1c2cnc3ncnn3c2CC2c3ccccc3CCN12` (centres undefined): the Potency is 12.6 µM (active).

With `COCC(C)OC(=O)c1c(N)n(CC(C)C)c2nc3ccccc3nc12` (centres undefined), the Potency is 35.5 µM (active).

Turning to `Nc1c(S(=O)(=O)c2cccs2)c2nc3ccccc3nc2n1CCc1ccccc1`, the Potency is 31.6 µM (active).

On to `CC(=O)/C=C(\C)Nc1ccc(-c2cnc(-c3ccccc3)o2)cc1`, for which the Potency is 39.8 µM (active).

As to `Cc1c(C)c2cc(Cl)c(O)c(CN3CCN(C)CC3)c2oc1=O`, the Potency was 25.1 µM (active).

In the case of `COCCn1c(N)c(C(=O)NCC2CCCO2)c2nc3ccccc3nc21` (centres undefined), the Potency was 35.5 µM (active).

Turning to `Cc1cc(-c2nc3cccnc3s2)ccc1NS(=O)(=O)c1ccc2c(c1)OCCO2`, the Potency is 35.5 µM (active).

For `CC1(C)Cc2nc(N3CCCC3)c(C#N)cc2CO1`, the Potency is 35.5 µM (active).

With `CC1=C(C#N)C(c2cccnc2)C2=C(CCCC2=O)N1` (centres undefined), the Potency is 25.1 µM (active).

For the compound `COC(=O)C1=C(C)NC2=C(C(=O)CC(C)(C)C2)C1c1ccccn1` (centres undefined), the Potency was 35.5 µM (active).

Consider `CC12CCC(=O)N1c1c(sc3nc(N4CCOCC4)c4c(c13)CCCC4)C(=O)N2` (centres undefined), for which the Potency was 35.5 µM (active).

Turning to `Cc1ccc(Cc2c(C)c(C#N)c3[nH]c4ccccc4n3c2=O)cc1`, the Potency was 35.5 µM (active).

On to `Fc1ccc(-n2c(-c3ccco3)nc3nc4ccccc4nc32)cc1`, for which the Potency was 7.94 µM (active).

In the case of `CSc1nnc(-c2cccn(Cc3cccc(Cl)c3)c2=O)o1`, the Potency is 28.2 µM (active).

As to `CC(=O)Oc1ccc2c(C)cc(=O)oc2c1`, the Potency is 35.5 µM (active).

For `COC(=O)C1=CNC=C(C(=O)OC)C1c1cccc(OC)c1`, the Potency was 31.6 µM (active).

Consider `COc1cc(C(=O)Nc2cc(-c3cn4cccnc4n3)ccc2C)cc(OC)c1OC`, for which the Potency is 35.5 µM (active).

For the compound `Cc1ccc2nc3c(cc(C#N)c(=O)n3CC3CCCO3)c(=O)n2c1` (centres undefined), the Potency is 3.98 µM (active).

Take `CCCCC[n+]1cccc2c3ccccc3ccc21`: the Potency was 35.5 µM (active).

Take `CCc1cc2c(=O)c(Oc3ccccc3F)c(C)oc2c(CN(C)C)c1O`: the Potency was 35.5 µM (active).

On to `Cc1ccc2nc(-c3ccc(NS(=O)(=O)c4ccc(F)cc4)cc3)sc2c1`, for which the Potency is 35.5 µM (active).

`COC(=O)C1=CN(C)C=C(C(=O)OC)C1c1ccccc1Cl`: the Potency was 31.6 µM (active).

For `Cc1ccc2c(c1)c1ncnc(N3CCC4(CC3)OCCO4)c1n2C`, the Potency is 39.8 µM (active).

With `O=C(NC(=S)N(Cc1ccccc1)Cc1ccccc1)C1CCCCC1`, the Potency is 39.8 µM (active).

`CCOC(=O)c1c(N)n(C2CC(C)(C)NC(C)(C)C2)c2nc3ccccc3nc12`: the Potency was 31.6 µM (active).

For `COc1ccc(-c2cn3cccnc3n2)cc1F`, the Potency is 28.2 µM (active).

Take `CN1CCc2c(sc3c2C(=O)NC(c2ccco2)N3)C1` (centres undefined): the Potency was 31.6 µM (active).

With `CC(C)OC(=O)c1c(N)n(CCCN2CCOCC2)c2nc3ccccc3nc12`, the Potency was 39.8 µM (active).

For the compound `Cc1ccc(C)c(-n2c(=O)c(C#N)cc3c(=O)n4ccccc4nc32)c1`, the Potency was 35.5 µM (active).

For the compound `C/C(=N\NC(=O)CC#N)c1cc2ccc(O)cc2oc1=O`, the Potency is 35.5 µM (active).

Take `CC(=O)Nc1nc2n(n1)C(c1ccc(Cl)cc1)C=C(C)N2` (centres undefined): the Potency was 35.5 µM (active).

As to `CN(C)CCCNS(=O)(=O)c1ccc(N2CCC(c3ccc(Cl)cc3)=N2)cc1`, the Potency is 35.5 µM (active).

Consider `Nc1c(C(=O)NCC2CCCO2)c2nc3ccccc3nc2n1-c1ccccc1` (centres undefined), for which the Potency is 35.5 µM (active).

Regarding `COc1ccc(C2C3=C(CCCC3=O)Nc3nc(-c4cc(OC)c(OC)c(OC)c4)nn32)cc1OC` (centres undefined), the Potency is 35.5 µM (active).

Regarding `CCCc1cc(=O)oc2c(CN3CCCC3)c(O)c(Cl)cc12`, the Potency is 35.5 µM (active).

Consider `CCCCNC(=O)CCC(=O)Nc1ccc2nc(N3CCCCC3)cc(C)c2c1`, for which the Potency is 25.1 µM (active).

As for `CCC(C)NC(=O)CCC(=O)Nc1ccc2nc(N3CCOCC3)cc(C)c2c1` (centres undefined), the Potency is 35.5 µM (active).

Regarding `O=C(c1cc2c(s1)-c1ccccc1OC2)N1CCCC1`, the Potency was 28.2 µM (active).

In the case of `CCCCC(NS(=O)(=O)c1ccc(C)cc1)C(=O)Oc1ccc2c3c(c(=O)oc2c1)CCC3` (centres undefined), the Potency is 31.6 µM (active).

Turning to `Cc1cc(=O)oc2cc(OC(=O)CCN3C(=O)c4ccccc4C3=O)ccc12`, the Potency is 25.1 µM (active).

As to `CCOC(=O)CC1C(=O)NCCN1C(=O)c1cc2c(=O)n3cccc(C)c3nc2s1` (centres undefined), the Potency was 31.6 µM (active).

Turning to `Cc1cc(N2CCOCC2)nc2cc(O)ccc12`, the Potency is 28.2 µM (active).

With `COc1ccccc1NC(=O)CSc1nc2c(sc3ccccc32)c(=O)n1CCN(C)C`, the Potency was 35.5 µM (active).

With `O=C(O)c1cccc(NC(=O)C2C3C=CC(C3)C2C(=O)O)c1` (centres undefined), the Potency was 31.6 µM (active).
